From PubChem BioAssay
EPAC2 agonist: qHTS for Agonist of cAMP-regulated guanine nucleotide exchange factor 4 (EPAC2): primary screen; Potency, µM (highest dose often 154 µM), inactives show at the highest dose activation, usual class: activators; AID 720711, 2013; Rap guanine nucleotide exchange factor 4 (Homo sapiens), Q8WZA2; 360,000 tested, 0.079% active; EPAC2 activation, biochemical qHTS; response scale: 100% = 6.5 mM cAMP response; further: potency means the concentration at half of the fitted maximal effect; nearly all actives have a fitted effect of over 50% in size
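In this primary screen, activation is scored as increased exchange of BODIPY-GDP from Rap1B by 100 nM EPAC2, with 50 uM GDP as competitor. Signal is normalized to the 6.5 mM cAMP agonist control.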
EPAC1 agonist: qHTS for Agonist of cAMP-regulated guanine nucleotide exchange factor 3 (EPAC1): primary screen; Rap guanine nucleotide exchange factor 3 (Homo sapiens), O95398; Potency, µM (titrated, usually from 154 µM), for the others: at the top dose activation, most hits filed as activators; 360,000 tested, 0.073% active; EPAC1 agonist qHTS, biochemical assay; response scale: 100% = response to 6.5 mM cAMP; further: potency means the concentration at half of the fitted maximal effect; nearly all actives have a fitted effect of over 60% in size
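Fluorescent GDP-exchange assay: 100 nM EPAC1 with 250 nM Rap1B preloaded with BODIPY-GDP and 50 uM GDP; compounds tested as concentration series, 5 min at room temperature, then read every 5 min for 30 min (ex 480/em 540 nm); normalized to 6.5 mM cAMP.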
EPAC2 antag: qHTS for Antagonist of cAMP-regulated guanine nucleotide exchange factor 2 (EPAC2): primary screen; AID 720708, 2013; 360,000 tested, 0.18% active; EPAC2 GEF exchange of Rap1B-BODIPY-GDP, fluorescence; Potency, µM (doses to about 114 µM), without a hit: top-dose activity, negative = inhibition, usual class: inhibitors; further: potency means the concentration at half of the fitted maximal effect; on the % scale 0 is the no-effect control and ±100 the full control effect; nearly all actives have a fitted effect of over 45% in size
KCNH2 3.1 block: qHTS for Inhibitors of KCHN2 3.1: Mutant qHTS. U2OS KCNH2 3.1, thallium flux FluxOr; active compounds read low. activity change, % (tested at about 1.8 µM). 340,000 tested, 0.95% active. AID 720553, 2013;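 active means maximum activity change below -70%; inconclusive means maximum activity change from -70% to -50%; inactive means maximum activity change above -50%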;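 further: thallium influx rate constant from kinetic fluorescence after stimulation buffer; on the % scale 0 is the no-effect control and ±100 the full control effect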
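Kinetic fluorescence (2 min after stimulation buffer) measures Tl+ influx through KCNH2 3.1 expressed by viral transduction in U2OS cells; the rate constant is normalized against DMSO controls serving as positive and negative references.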
EPAC1 antag: qHTS for Antagonist of cAMP-regulated guanine nucleotide exchange factor 3 (EPAC1): primary screen. AID 720709, 2013. Rap guanine nucleotide exchange factor 3 (Homo sapiens), O95398. Potency, µM (top dose mostly 115 µM), for the others: top-dose activity change, negative = inhibition, usual class: inhibitors. 360,000 tested, 0.14% active. EPAC1 GEF assay, Rap1b-BODIPY-GDP exchange fluorescence;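 further: potency means the concentration at half of the fitted maximal effect; plate controls were vehicle for no effect and positive control for full effect; nearly all actives have a fitted effect of over 50% in size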
KCNH2 WT inh: qHTS for Inhibitors of KCHN2 3.1: Wildtype qHTS | Voltage-gated inwardly rectifying potassium channel KCNH2 (Homo sapiens), Q12809 | U2OS, BacMam KCNH2, thallium flux FluxOr; active compounds read low | activity change, % at 1.84 µM | 340,000 tested, 0.37% active | AID 720551, 2013;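 active means maximum activity change below -70%; inconclusive means maximum activity change between -70% and -50%; inactive means maximum activity change above -50%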; further: on the % scale 0 is the no-effect control and ±100 the full control effect
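U2OS cells were transduced with wild-type KCNH2 virus (2.03 x 10^8 / mL) for 4 h at room temperature, then cultured overnight at 37 C. Thallium flux was read with FluxOr dye. Rate constants were normalized to DMSO controls.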
Active calls of the source: *; i = inactive; ? = inconclusive; . = no result shown. Compounds with a hit are over-represented: about 1.4% of the library has one in this group of screens. Unless noted, the call rests on the fitted dose curve; in most records, active means well fitted curve in the direction sought with a large enough effect; inconclusive means small, poorly fitted or top-dose-only effect, or another doubt; inactive means no such curve, though single readings can be large; an effect the other way counts as inactive or inconclusive.

SMILES | EPAC2 agonist | EPAC1 agonist | EPAC2 antag | KCNH2 3.1 block | EPAC1 antag | KCNH2 WT inh
CCN(CC)c1ccc(N=Cc2c(O)n(-c3cc(OC)ccc3OC)c(=O)[nH]c2=O)cc1 | 79.4µM* | ? | 31.7% | -14.3 | -8.2% | -1.6
O=C(Nc1cccc(C(F)(F)F)c1)OC1CN2CCC1CC2 (stereo unspecified) | 2.0% | 10.9% | -4.2% | -5.2 | 5.1% | 40.5
CN(C)CCSCc1nnc2n1-c1ccc(Cl)cc1C(c1ccccc1Cl)=NC2 | -0.2% | 2.2% | 7.6% | -76.5* | -6.7% | -31.7
O=C(Cn1c(=O)oc2cc(S(=O)(=O)N3CCCC3)ccc21)N1CCN(c2ccccc2F)CC1 | -0.7% | -31.9% | -28.7% | 0.6 | -27.0% | -8.2
COc1ccc(OC)c(N2C(=O)/C(=C/c3ccco3)C(=O)NC2=S)c1 | 2.6% | 4.3% | ? | -4.5 | 8.91µM* | -26.0
COC(=O)c1cn(Cc2ccc(F)cc2)c2ccccc12 | 0.8% | 3.9% | ? | -2.5 | -2.2% | -9.7
Cc1ccc(N2C(=O)NC(=O)/C(=C\C=C\c3ccco3)C2=O)cc1C | 8.7% | -13.7% | 6.1% | -2.5 | 56.2µM* | -4.0
CCOC(=O)C1(CCc2ccccc2)CCN(Cc2cccc3c2OCO3)CC1 | 18.0% | 14.9% | -0.4% | -97.4* | -4.6% | -111.6*
CCN1/C(=C/C=C/C2=[N+](CC)c3ccccc3C2(C)C)C(C)(C)c2ccccc21 | 17.8µM* | 56.2µM* | 144.4% | -77.1* | 47.1% | -130.6*
O=C(c1cc(-c2ccc(Cl)cc2)n(-c2ccc(Cl)cc2Cl)n1)N1CCOCC1 | 10µM* | 8.4% | -17.0% | -103.6* | -4.4% | -49.0
CCOP(=O)(OCC)c1ccc2c(c1)C(=O)c1ccccc1CC2 | 1.6% | 0.3% | ? | . | -2.4% | .
COC(=O)C1=C(c2cccc(OC)c2OC)C[C@@H]2CC[C@H]1N2C(=O)NCc1ccccc1 | 18.2% | 4.6% | 11.1% | -11.0 | -4.7% | 0.6
CCn1nc(-c2ccccc2)nc2c(=O)n(C)c(=O)nc1-2 | ? | ? | ? | -3.3 | ? | -16.3
COC(=O)C1=C(c2ccc(F)cc2OCc2ccccc2)C[C@@H]2CC[C@H]1N2C(=O)NCc1ccc([N+](=O)[O-])cc1 | 14.3% | 6.4% | ? | -87.7* | -4.0% | -19.8
Oc1ccc(Cl)cc1Sc1cc(Cl)ccc1O | 2.5% | 2.9% | 35.5µM* | -1.1 | ? | -2.6
CCOc1ccc(CN2CCCC(C(=O)c3ccccc3OC)C2)cc1 (stereo unspecified) | -1.9% | 6.3% | 2.3% | -83.8* | 0.4% | -29.8
Cc1ccc2c(c1)Oc1ccccc1N=C2 | 5.6% | 1.5% | -19.7% | 1.0 | -7.3% | 6.0
COCCNC(=O)c1c(N)n(CCC(C)C)c2nc3ccccc3nc12 | 4.8% | -4.0% | 79.4µM* | 0.6 | 44.7µM* | -1.0
Oc1ccc2c3c1O[C@H]1c4[nH]c5ccccc5c4C[C@@]4(O)[C@@H](C2)N(CC2CC2)CC[C@]314 | 3.7% | -5.6% | -10.1% | -70.5* | -2.8% | 34.0
CS(=O)(=O)c1ccc(C2=C(CNC(=O)c3ccc([N+](=O)[O-])cc3)[C@H]3CC[C@@H](C2)N3Cc2ccccc2)cc1 | 7.9% | 2.0% | -11.4% | -101.4* | -7.8% | -85.7*
CC(=O)OC1CC(OC2C(O)CC(OC3C(O)CC(OC4CCC5(C)C(CCC6C5CC(O)C5(C)C(C7=CC(=O)OC7)CCC65O)C4)OC3C)OC2C)OC(C)C1OC1OC(CO)C(O)C(O)C1O (stereo unspecified) | 112µM* | -15.7% | 89.1µM* | 8.2 | -2.4% | 5.1
Cc1ccc(CN2Cc3ccc(Br)cc3-n3nncc3C2)cc1 | 12.8% | 13.0% | -9.5% | . | -7.1% | .
CC1(C)c2[nH]c3ccccc3c2C[C@@H]2C(=O)N(Cc3ccccc3F)C(=O)N21 | ? | 2.1% | 5.3% | . | -11.1% | .
COc1ccc(NP(=O)(Oc2ccc(Cl)cc2)Oc2ccc(Cl)cc2)cc1OC | -6.1% | 5.8% | -14.2% | -112.6* | -4.7% | -29.5
Cc1ccc(S(=O)(=O)NN=Cc2cc(Cl)ccc2O)cc1 | 4.0% | 3.4% | ? | -13.6 | -23.5% | -0.1
SMILES | EPAC2 agonist | EPAC1 agonist | EPAC2 antag | KCNH2 3.1 block | EPAC1 antag | KCNH2 WT inh
COC(=O)C1=C(c2ccc(C(C)=O)cc2)C[C@@H]2CC[C@H]1N2C(=O)N1CCCCC1 | 0.4% | -14.2% | 7.6% | -4.5 | 14.6% | 12.7
C[n+]1c2cc(N)ccc2cc2ccc(N)cc21 | 100µM* | 50.1µM* | i | -23.3 | i | -14.1
COc1ccc(C(=O)C2CN(C)CC2c2ccc(Cl)cc2)cc1 (stereo unspecified) | 0.6% | -5.6% | ? | -12.7 | -4.6% | 61.5
COc1ccc(N=Cc2c(O)n(-c3ccc(C)cc3)c(=O)[nH]c2=O)cc1 | -2.0% | 3.0% | 9.9% | 4.4 | -6.7% | -13.5
CN1CCN(c2ccc([N+](=O)[O-])c(Sc3nncn3C)c2)CC1 | 7.8% | 3.3% | 0.2% | -123.2* | -16.8% | 3.4
COc1ccc(S(=O)(=O)Nc2cc([N+](=O)[O-])ccc2OC)cc1 | 1.8% | -1.7% | 9.3% | 5.7 | ? | -2.5
CC1(C)Cc2c(sc3nc4n(-c5ccccc5)c(=O)c(CCC(=O)O)nn4c(=O)c23)CO1 | 7.4% | 12.2% | ? | 0.0 | -18.3% | -20.9
C=CCC1(CCCCC)C(=O)NC(=S)NC1=O | 0.1% | -6.3% | -2.5% | 9.4 | -1.4% | -81.5*
Oc1c(Cl)cccc1Cc1cc(Cl)cc(Cl)c1O | -0.1% | 0.3% | 22.4µM* | 7.6 | 79.4µM* | -2.2
N#CC(C#N)=NNc1ccc(S(N)(=O)=O)cc1 | -1.1% | -0.2% | -28.4% | -2.4 | 56.2µM* | -17.1
Oc1ccc(Cl)cc1 | 8.3% | -12.0% | 3.4% | 16.8 | -19.1% | 7.2
COC(=O)C(O)(c1ccc(NC(=O)c2cccs2)c(C)c1)C(F)(F)F (stereo unspecified) | 4.7% | -8.8% | 5.8% | 0.3 | -9.9% | -18.1
O=C1NC(=O)C(=Cc2cn(CCOc3ccc4c(c3)OCO4)c3ccccc23)C(=O)N1 | 100µM* | 4.7% | 43.2% | 0.7 | 1.4% | -2.3
C=CCn1cc(C=C2C(=O)NC(=O)NC2=O)c2ccccc21 | -24.9% | -74.7% | 1.8% | 4.2 | ? | 8.7
